Assay results reported in the antibiotic and cytotoxicity screens of Wong et al. (2023).
In all, about 39,000 compounds went through this assay and about 500 (1.3%) were called active. Many of the other results were omitted from the sample, so actives are more common in it than they were.

test system: S. aureus RN4220; assay: growth inhibition call (relative growth <= 0.2); conditions: 50 µM

Growth inhibition call, inactive:
COc1ccc2ccccc2c1-c1c(OC)ccc2ccccc12
NCc1cc2ccccc2s1
C[C@@H]1CN([C@@H](C)CO)C(=O)c2cccc(NC(=O)c3ccc(-c4nccs4)cc3)c2O[C@H]1CN(C)S(=O)(=O)c1cn(C)cn1
CNC[C@@H]1Oc2ccc(NS(=O)(=O)c3cn(C)cn3)cc2C(=O)N([C@@H](C)CO)C[C@@H]1C
C[C@@H]1CN([C@H](C)CO)C(=O)c2cccc(NC(=O)Nc3ccc(F)cc3)c2O[C@@H]1CN(C)C(=O)Nc1ccc(C(F)(F)F)cc1
NCC[S@@](=O)c1c(-c2ccc(F)cc2)[nH]c2ccccc12
N[C@@H]1CC[C@@H](CCn2cc(C3(O)CCCC3)nn2)O[C@H]1CO
C[C@H](CO)N1C[C@H](C)[C@H](CN(C)Cc2ccc3c(c2)OCO3)OCCCC[C@H](C)Oc2ccc(NC(=O)CCC(F)(F)F)cc2C1=O
CCOC(=O)c1cc2c(c(-c3cccc(Br)c3)n1)[C@@H](CCO[Si](C)(C)C(C)(C)C)N(S(=O)(=O)C(C)(C)C)C2
C[C@H](CO)N1C[C@H](C)[C@H](CN(C)C(=O)CCCN(C)C)OCCCC[C@H](C)Oc2ccc(NS(C)(=O)=O)cc2C1=O
C[C@@H]1CN([C@@H](C)CO)C(=O)c2cc(NS(=O)(=O)c3ccc(F)cc3)ccc2O[C@H]1CN(C)C(=O)Nc1ccc(C(F)(F)F)cc1
COc1ccc(NC(=O)Nc2ccc3c(c2)CC(=O)N([C@@H](C)CO)C[C@H](C)[C@H](CN(C)S(=O)(=O)c2c(C)noc2C)O3)cc1
CN(C)c1cc(NC(=O)CNC(C)(C)C)c(O)c2c1CC1CC3C(N(C)C)C(O)=C(C(N)=O)C(=O)C3(O)C(O)=C1C2=O (centres undefined)
CCOC(=O)Nc1ccc(C)s1
C[C@H]1OC(=O)c2c(O)ccc(O)c2[C@H]1O
O=C1CN(N=Cc2ccc(-c3ccc([N+](=O)[O-])cc3)o2)C(=O)[N-]1.[Na+]
C[C@@H]1CCCCO[C@@H](CN(C)C(=O)Nc2ccccc2)[C@@H](C)CN([C@H](C)CO)C(=O)c2cc(NC(=O)Cc3ccccc3)ccc2O1
COCCOC(=O)N1C(=O)[C@@]2(c3cc(C#Cc4ccc(OC)cc4)ccc31)[C@H](c1ccc(O)cc1)N1[C@H](c3ccccc3)[C@H](c3ccccc3)OC(=O)[C@H]1[C@@H]2C(N)=O
C[C@@H]1CN([C@H](C)CO)C(=O)c2cc(NS(=O)(=O)c3ccccc3)ccc2O[C@@H](C)CCCCO[C@H]1CN(C)C(=O)NC1CCCCC1
CCOc1nc2cccc(C(=O)O)c2n1Cc1ccc(-c2ccccc2-c2nnn[nH]2)cc1
COc1cc(O)c(C(=O)O)c(O)c1
O=C(C[C@H]1CC[C@H]2[C@@H](COC[C@@H](O)CN2C(=O)Nc2cccc(Cl)c2)O1)NCCCN1CCOCC1
C[C@H]1CN([C@@H](C)CO)C(=O)c2cccc(NS(C)(=O)=O)c2O[C@@H]1CN(C)C(=O)Nc1ccc(C(F)(F)F)cc1
CCc1nc2ccc(C(=O)NC3CCN(Cc4ccccc4)CC3)cn2c1N(C)Cc1cc2ccccc2s1
OCc1ncc[nH]1
CC1CCC(C(C)C)C(=O)C1 (centres undefined)
O=C(C[C@H]1C[C@@H]2c3cc(NS(=O)(=O)c4ccc(F)cc4)ccc3O[C@@H]2[C@H](CO)O1)NCc1cccc(F)c1
C[C@@H]1CN([C@@H](C)CO)C(=O)c2cccc(NC(=O)Nc3ccc4c(c3)OCO4)c2O[C@@H]1CN(C)S(C)(=O)=O
CCS(=O)(=O)Nc1ccc2c(c1)C(=O)N(C)[C@H]1CC[C@@H](CC(=O)N3CCN(C)CC3)O[C@@H]1CO2
COc1ccc(S(=O)(=O)N(C)C[C@@H]2Oc3c(NC(=O)Nc4c(C)noc4C)cccc3C(=O)N([C@@H](C)CO)C[C@H]2C)cc1
COc1ccc(S(=O)(=O)N(C)C[C@@H]2OCc3cn(nn3)CCCC(=O)N([C@H](C)CO)C[C@H]2C)cc1
O=C(Nc1ccc(-c2nc3ccc(NC(=O)c4ccc(Cl)cc4)cc3[nH]2)cc1)c1ccc(Cl)cc1
C[C@@H]1CN([C@H](C)CO)S(=O)(=O)c2ccc(C#Cc3ccc(F)cc3)cc2O[C@H]1CN(C)C(=O)CN(C)C
COc1cccc(NC(=O)N[C@@H]2C=C[C@H](CC(=O)N3CCOCC3)O[C@H]2CO)c1
Cc1c[nH]c2ccccc12
COc1ccc(S(=O)(=O)Nc2ccc3c(c2)C(=O)N([C@@H](C)CO)C[C@H](C)[C@@H](CN(C)S(C)(=O)=O)OCCCC[C@@H](C)O3)cc1
COc1ccccc1CNC(=O)C[C@@H]1CC[C@H]2[C@@H](COC[C@H](O)CN2C(=O)Nc2ccc(F)cc2)O1
C[C@@H]1CN([C@@H](C)CO)C(=O)Cc2cc(NC(=O)Nc3ccccc3)ccc2O[C@@H]1CN(C)Cc1ccc(C(F)(F)F)cc1
C[C@@H]1CN([C@@H](C)CO)C(=O)c2cc(NS(=O)(=O)c3cn(C)cn3)ccc2O[C@@H](C)CCCCO[C@@H]1CN(C)Cc1ccc(C(F)(F)F)cc1
C[C@H](CO)N1C[C@H](C)[C@@H](CN(C)S(=O)(=O)c2cccs2)OCCCC[C@H](C)Oc2ccc(NC(=O)Nc3cccc4ccccc34)cc2C1=O
COc1ccccc1CNC(=O)C[C@H]1CC[C@@H]2[C@H](COC[C@H](O)CN2C(=O)Nc2ccc(Cl)cc2)O1
O=C(CO)N1C[C@H]2C[C@@H]1C[C@@H]2Oc1cccnc1
CO[C@@H]1CN(C)C(=O)c2cc(NC(=O)Nc3cccc(Cl)c3)ccc2OC[C@H](C)N(C(=O)Nc2c(C)noc2C)C[C@H]1C
CS(=O)(=O)N1CCn2cc(Cn3cncn3)nc2C1
C[C@@H]1CN([C@H](C)CO)C(=O)c2cccc(NC(=O)Nc3ccc(F)cc3)c2O[C@H]1CN(C)C(=O)Nc1ccc(C(F)(F)F)cc1
CCCN(C)C[C@@H]1OCCCC[C@H](C)Oc2ccc(NC(=O)Nc3ccc(C(F)(F)F)cc3)cc2C(=O)N([C@H](C)CO)C[C@@H]1C
C[C@@H]1CCCCO[C@H](CN(C)S(=O)(=O)c2ccccc2)[C@@H](C)CN([C@H](C)CO)C(=O)c2cc(NC(=O)Nc3ccc(F)cc3)ccc2O1
CO[C@@]12[C@H](COC(N)=O)C3=C(C(=O)C(C)=C(N)C3=O)N1C[C@@H]1N[C@@H]12
C[C@H]1CN([C@@H](C)CO)C(=O)c2c(c3ccccc3n2C)-c2ccccc2CO[C@H]1CN(C)C(=O)Nc1cccc(F)c1
O=C(C[C@@H]1CC[C@@H]2[C@H](COC[C@@H](O)CN2C(=O)Nc2ccc(Cl)c(Cl)c2)O1)NCc1ccc(Cl)c(Cl)c1
CO[C@H]1C[C@@H](O[C@@H]2/C(C)=C/C[C@@H]3C[C@@H](C[C@]4(CC[C@H](C)[C@@H](C5CCCCC5)O4)O3)OC(=O)[C@@H]3C=C(C)/C(=N/O)[C@H]4OC/C(=C\C=C\[C@@H]2C)[C@]43O)O[C@@H](C)[C@@H]1O
CCC(=O)N[C@H]1C=C[C@@H](CC(=O)OC)O[C@H]1CO

Growth inhibition call, active:
Cn1cnc(CCNC(=O)C[C@H]2CC[C@H]3[C@@H](COC[C@@H](O)CN3C(=O)Nc3ccc(C(F)(F)F)cc3)O2)c1
C[C@H]1CN([C@@H](C)CO)C(=O)CCCn2nncc2CO[C@@H]1CN(C)C(=O)Nc1ccc(C(F)(F)F)cc1
Clc1ccc(CON=C(Cn2ccnc2)c2ccc(Cl)cc2Cl)c(Cl)c1.O=[N+]([O-])O
C[n+]1ccn(C[C@@]2(C)[C@H](C(=O)O)N3C(=O)C[C@H]3S2(=O)=O)n1
O=C(O)c1ccccc1-c1c2cc(I)c(=O)c(I)c-2oc2c(I)c(O)c(I)cc12
NNCCc1ccccc1
O=C(NCc1ccc(Oc2ccccc2)cc1)c1nc(-c2cc(Br)c(O)c(Br)c2)no1
CS(=O)(=O)c1ccc(C(O)C(CF)NC(=O)C(Cl)Cl)cc1 (centres undefined)
C[C@@H]1CCCCO[C@H](CN(C)CC2CC2)[C@H](C)CN([C@@H](C)CO)C(=O)c2cc(NC(=O)Nc3ccc(C(F)(F)F)cc3)ccc2O1
CCOC(=O)CCC(=O)OC1C(OC2C(C)C(OC3CC(C)(OC)C(O)C(C)O3)C(C)C(=O)OC(CC)C(C)(O)C(O)C(C)C(=O)C(C)CC2(C)O)OC(C)CC1N(C)C (centres undefined)
CCCN1C[C@H](C)[C@@H](O)[C@](C)(O)[C@@H](CC)OC(=O)[C@H](C)[C@@H](O[C@H]2C[C@@](C)(OC)[C@@H](O)[C@H](C)O2)[C@H](C)[C@@H](O[C@@H]2O[C@H](C)C[C@H](N(C)C)[C@H]2O)[C@](C)(O)C[C@H]1C
CNC1C(OC2C(OC3C(O)C(O)C(NC(=N)N)C(O)C3NC(=N)N)OC(C)C2(O)C=O)OC(CO)C(O)C1O.O=S(=O)(O)O (centres undefined) [STREPTOMYCIN SULFATE [5mM; 10% aq DMSO + 5mM ethanolamine]]
